Rows were chosen to be rich in hits. Some 4.9% of all compounds tested hit in one or more screens of this group.
Beta cell apopt: blocks beta cell apoptosis | INS-1E cytokine-induced death, ATP luminescence, 48 h; percent of positive-control rescue, neutral wells zero | protection from apoptosis, % (no concentration beside the values) | 0.8% of 300,000 active;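 active = Every replicate reaches about 75%, or at least half do and their mean reaches it too, limit read from the data; inconclusive = At least half of replicates reach the limit but their mean does not; inactive = Under half of replicates reach the limit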;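 note: higher means more ATP so stronger rescue from cytokine killing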
CSC inhib: cancer stem cell inhibition. 1.1% of 300,000 active. cancer stem cell-like cells viability, luminescence. AID 2717. inhibition, % at 7.5 µM; in the data active = inhibition above about 75%; inconclusive = no clear call, values can overlap the other calls; tested in HMLE shEcad cells
PP1 counter: blocks human PP1-alpha phosphatase, a PP5 counter-screen; 0.9% of 320,000 active; inhibition, % at 6.7 µM; purified PP1alpha, OMFP fluorescence; AID 2235;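 active = inhibition above the mean inhibition of all tested compounds plus 3 SD, computed separately for each screening campaign, cut at about 15% in these data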
Mdm2-MdmX inh: human Mdm2/MdmX binding inhibition; inhibition, % at 8 µM; O15151+Q00987; SaOS-2 split-luciferase Mdm2/MdmX complementation, luminescence; 3% of 330,000 active;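 active = inhibition of at least 50% at 8 µM in the primary screen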
PP5 primary: inhibitors of human protein phosphatase 5 (PP5) | purified PP5c, OMFP substrate fluorescence | inhibition, % at 6.7 µM | 0.18% of 320,000 active | AID 1987;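 active = inhibition above the campaign's mean inhibition across all tested compounds plus 3 SD, cut at about 9.5% in these data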
Calb FLC: C. albicans growth modulation with fluconazole | C. albicans CaCi-2 (fluconazole-resistant clinical isolate) + fluconazole, Alamar Blue growth, 48 h | growth inhibition, % (no concentration beside the values) | 0.57% of 300,000 active;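 active = growth inhibition above about 58% in most replicates, limit read from the data, passing the limit was not always enough; inconclusive = exactly half the replicates above a set limit; inactive = most replicates below a set limit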;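 note: all wells also contain fluconazole at 8 µg/ml as a sub-toxic cotreatment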
Mdm2 MdmX conf: confirmation of human Mdm2/MdmX interaction inhibitors. shares compounds with Mdm2-MdmX inh. Mdm2-MdmX binding, luminescent assay. inhibition, % at 8 µM. 55% of 10,000 active. AID 489028; in the data active = inhibition above about 40%
Full FLuc ctr: inhibits full-length luciferase, flagging false Mdm2/MdmX hits; shares compounds with Mdm2-MdmX inh; SaOS-2 full-length luciferase counterscreen, luminescence; inhibition, % at 8 µM; 77% of 6,200 active;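 active = mean inhibition at 8 µM reaching about 37%, which flags the compound as non-specific, limit read from the data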;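 note: p53-null SaOS-2 cells with luciferase driven by a doxycycline-inducible promoter; compound on cells about two nights before reading with doxycycline added after day one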
Each line names hits and unclear results; the compound was inactive in the other large screens (follow-up assays come after a bar, where shown).

COc1ccc2c(c1[N+](=O)[O-])CCC/C2=N/OC(=O)c1cccc2ccccc12	Mdm2-MdmX inh 52 | Mdm2 MdmX conf inactive
Cc1cccnc1NC(=S)NC(=O)c1oc2ccccc2c1C	none
O=C(Nc1nc2ccc(S(=O)(=O)N3CCCCC3)cc2s1)C1CCCO1 (stereo not drawn)	none
O=C(c1ccc(C#CC2(O)CCCCC2)cc1)N1CCN(C(c2ccccc2)c2ccccc2)CC1	CSC inhib 77, Mdm2-MdmX inh 57 | Mdm2 MdmX conf inactive
CCCNC(=O)c1ccc(S(=O)(=O)c2ccc(OC)cc2)c([N+](=O)[O-])c1	Mdm2-MdmX inh 86.9 | Mdm2 MdmX conf 53.0 | Full FLuc ctr inactive
O=C(Nc1ccccc1SCC1CSc2nc3ccccc3c(=O)n21)c1cccc(Cl)c1 (stereo not drawn)	Mdm2-MdmX inh 77 | Mdm2 MdmX conf 55 | Full FLuc ctr 43
Cc1[nH]c2ccc(C(=O)N3CCCCC3)cc2c1C	none
N#CC1=C(SCC(=O)NC2CC2)NC(=O)C(C#N)C12CCCCC2 (stereo not drawn)	none
CCOc1ccc(N(CC(=O)Nc2ccccc2OCC)S(=O)(=O)c2c(C)noc2C)cc1	Mdm2-MdmX inh 65 | Mdm2 MdmX conf 62 | Full FLuc ctr 90
O=c1[nH]nc(SCc2ccccc2)n1C1CC2C=CC1C2 (stereo not drawn)	none
Cc1ccc(-n2ncc(Cl)c2C(=O)NC2CC2)cc1	none
Cc1ccc([N+](=O)[O-])cc1NC(=O)Nc1cccc(F)c1	Mdm2-MdmX inh 59.1 (no result: Beta cell apopt, CSC inhib, PP1 counter, PP5 primary) | Mdm2 MdmX conf inactive
CC(C)[C@H](CO)N(Cc1cccc(F)c1)c1nc(Nc2cccc(Cl)c2)c2ncn(C(C)C)c2n1	Mdm2-MdmX inh 55 | Mdm2 MdmX conf inactive
Cc1nc(=O)c(-c2ccccc2)c(C)n1-c1cccc(/C=C/C(=O)O)c1	none
Cc1cc(=O)[nH]c(SCC(=O)N2CCCC(C)C2)n1 (stereo not drawn)	none
CN(C)S(=O)(=O)c1ccc(NC(=O)COc2ncnc3sccc23)cc1	none
Cc1ccc(C)c(NC(=O)Cn2nnc(C(=O)NCc3cccs3)c2N)c1	Mdm2-MdmX inh 65 | Mdm2 MdmX conf inactive
CN(C)c1ccc(/C=C2\C(=N)N3C(=NC2=O)Sc2cc(S(C)(=O)=O)ccc23)cc1	Mdm2-MdmX inh 88.6 (no result: Beta cell apopt) | Mdm2 MdmX conf inactive
C=CCN(C(=O)c1csnn1)C(C(=O)NCc1ccc(F)cc1)c1ccccc1 (stereo not drawn)	none (no result: CSC inhib)
C=CCSc1nc2ccccc2n1C(=O)/C=C/c1ccc(OC)c(OC)c1	none (no result: Mdm2-MdmX inh)
COc1cc(OC)cc(-c2c(-c3cccs3)c3cc(-c4ccc(OCc5ccccc5)cc4)ccc3n2C)c1	none (no result: PP1 counter, PP5 primary, Calb FLC)
Cc1cccc(C(=O)Nc2ccc(C(=O)/C=C/c3ccncc3)cc2)c1	Mdm2-MdmX inh 97 | Mdm2 MdmX conf inactive
CN[C@H]1CC[C@@H](c2ccc(Cl)c(Cl)c2)c2ccccc21	Mdm2-MdmX inh 69 (no result: Beta cell apopt, CSC inhib) | Mdm2 MdmX conf inactive
Cc1ccc(/C=N/NC(=O)Cc2ccc(Cl)cc2)c(O)c1	Beta cell apopt 83.4, Mdm2-MdmX inh 60.4 (no result: PP1 counter, PP5 primary) | Mdm2 MdmX conf 53.8 | Full FLuc ctr 42.2
COc1ccc(NC(=O)c2cc(CN3C(=O)c4ccccc4C3=O)ccc2OC)cn1	Mdm2-MdmX inh 53 | Mdm2 MdmX conf inactive
Cc1ccccc1-c1nc(CN2CCC(C(=O)NCCC3=CCCCC3)CC2)c(C)o1	Mdm2-MdmX inh 58 | Mdm2 MdmX conf inactive | Full FLuc ctr 76
COc1ccc(NC(=O)Cn2c3ccccc3c3nc4n(c(=O)c32)CCS4)cc1OC	none
Cn1cnc2c(=O)[nH]cc([N+](=O)[O-])c21	none
O=C(CNC(=O)c1ccc2c(c1)OCO2)N/N=C/c1cc(Br)ccc1O	Beta cell apopt 81.0, Mdm2-MdmX inh 51.6 (no result: CSC inhib) | Mdm2 MdmX conf 58.5 | Full FLuc ctr 47.0
COc1cc(/C=C2\SC(=S)N(Nc3ccccc3)C2=O)ccc1O	none (no result: CSC inhib)
Cc1cc2ccccn2c1C(=O)c1ccc(NN)c([N+](=O)[O-])c1	Mdm2-MdmX inh 62 | Mdm2 MdmX conf inactive

Assay outcomes: PubChem, several laboratories
